Most compounds without a hit are left out; they make up all but 1.3% or so of the library.
LYPLA2 counter: counter-screen for PME1 inhibitors: inhibitors of human LYPLA2. recombinant LYPLA2, FP-Rh probe fluorescence polarization. inhibition, % at 5.9 µM. hit rate 0.38% among 320,000;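 active = inhibition above the screen-wide mean plus 3 SD, limit set per campaign, cut at about 26% in these data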
Target sequence (O95372 whole entry, looked up): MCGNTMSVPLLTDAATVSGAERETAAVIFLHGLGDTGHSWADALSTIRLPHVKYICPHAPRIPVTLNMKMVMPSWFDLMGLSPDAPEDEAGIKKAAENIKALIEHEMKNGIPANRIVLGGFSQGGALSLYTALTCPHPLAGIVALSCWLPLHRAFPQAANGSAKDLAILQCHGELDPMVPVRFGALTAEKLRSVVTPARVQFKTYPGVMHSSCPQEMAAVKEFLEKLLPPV
PME-1 inh: PME-1 (human) inhibition; Q9Y570; AID 2130; recombinant PME-1, FP-Rh probe fluorescence polarization; inhibition, % at 5.9 µM; hit rate 0.53% among 320,000;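 active = inhibition above the campaign mean of all compounds plus 3 SD, cut at about 26% in these data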;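 also: competitive labeling of PME-1 active site by serine hydrolase directed probe; inhibitors block probe labeling so polarization falls and inhibition rises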
Target sequence (Q9Y570 whole entry, looked up): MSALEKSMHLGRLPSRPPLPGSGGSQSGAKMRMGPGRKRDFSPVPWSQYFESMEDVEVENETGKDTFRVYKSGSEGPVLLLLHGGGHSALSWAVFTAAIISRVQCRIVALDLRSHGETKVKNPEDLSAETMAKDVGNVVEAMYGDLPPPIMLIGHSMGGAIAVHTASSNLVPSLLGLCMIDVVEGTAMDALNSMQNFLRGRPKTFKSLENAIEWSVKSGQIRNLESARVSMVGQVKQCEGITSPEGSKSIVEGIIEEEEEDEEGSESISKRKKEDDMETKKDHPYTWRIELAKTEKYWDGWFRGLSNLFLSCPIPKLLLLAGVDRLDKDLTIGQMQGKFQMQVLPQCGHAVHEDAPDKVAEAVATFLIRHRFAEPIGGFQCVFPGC
Fam108B counter: blocks mouse Fam108B hydrolase in RBBP9 counter-screen | inhibition, % at 9.51 µM | AID 1947 | hit rate 0.33% among 300,000 | recombinant Fam108B, FP-Rh probe fluorescence polarization;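 active = inhibition above the screen mean inhibition plus 3 SD, computed separately per campaign, cut at about 18% in these data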;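 also: inhibitors lower polarization as less probe binds the enzyme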
LYPLA1 counter: LYPLA1 (human) inhibition in PME1 counter-screen. recombinant LYPLA1, FP-Rh probe fluorescence polarization. inhibition, % at 5.9 µM. hit rate 0.16% among 320,000;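 active = inhibition above the mean of all tested compounds plus 3 SD, set per campaign, cut at about 14% in these data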;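 also: inhibitors block serine hydrolase probe labeling of LYPLA1 so polarization falls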
PREPL inh: inhibitors of human prolyl oligopeptidase-like enzyme PREPL; hit rate 0.68% among 320,000; inhibition, % at 5.96 µM; recombinant PREPL, fluorescence polarization activity-based probe; AID 2751; in the data active = inhibition above about 43%
Fam108b confirm: Fam108b (mouse) hydrolase inhibition, confirmation assay. shares compounds with Fam108B counter. recombinant Fam108b, FP-Rh probe fluorescence polarization. inhibition, % at 9.51 µM. hit rate 44% among 930. AID 1978;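 active = inhibition above a limit from the primary screen, the mean over all compounds plus 3 SD, cut at about 19% in these data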;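 also: inhibitors free the probe so polarization falls as inhibition rises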
Fam108b ABPP HTS: mouse ABHD17B inhibition | recombinant Fam108b, gel-based ABPP, fluorophosphonate probe | inhibition, % at 20 µM | shares compounds with Fam108B counter | hit rate 44% among 260 | AID 588649; in the data active = inhibition above about 40%
LYPLA2 conf: LYPLA2 (human) inhibition, confirmation counter-screen. shares compounds with LYPLA2 counter. recombinant LYPLA2, FP-Rh probe fluorescence polarization. inhibition, % at 5.9 µM. hit rate 72% among 1,100;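 active = mean inhibition across replicates above the hit cutoff set in the primary screen, cut at about 26% in these data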;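 also: blocked labeling of the enzyme by serine hydrolase FP-Rh probe lowers polarization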
Numbers stand for hits; - = inactive; . = no result given; ! = not active in a repeat.

SMILES	LYPLA2 counter	PME-1 inh	Fam108B counter	LYPLA1 counter	PREPL inh	others
COc1ccc(CCNCc2c(OC)ccc3ccccc23)cc1	-	-	-	-	-
CC(=O)c1ccc2c(c1)C1C(Cl)C(Sc3ccccc3[N+](=O)[O-])CC1C(c1ccccc1)N2 (stereo unspecified)	-	70.1	37.8	-	-	Fam108b confirm=-
O=c1[nH]c(O)c(/C=C2/C=CC(c3cc(Cl)ccc3Cl)=N2)c(=O)[nH]1	-	-	27.1	-	-	Fam108b confirm=20.1
COc1ccc(OC)c(N2C(=O)NC(=O)/C(=C/c3ccc([N+](=O)[O-])s3)C2=O)c1	-	-	46.2	-	-	Fam108b confirm=-
N#Cc1ccc(NC(=O)CN2CCCCCC2)cc1Cl	-	-	-	-	-
COc1ccc(OC)c(N2C(=O)CC(=O)NC2=O)c1	-	-	-	-	-
CCOC(=O)c1ccc(NC(=O)N2CC3CC(C2)c2cccc(=O)n2C3)cc1 (stereo unspecified)	-	-	-	-	-
CN(C)CC1CSCCC1(O)c1cccc(Cl)c1 (stereo unspecified)	-	-	-	-	-
NP(=O)(Oc1ccc(Cl)cc1)Oc1ccc(Cl)cc1	-	71.4	-	-	-
O=C(c1ccc(N2CC3CC(C2)c2cccc(=O)n2C3)c([N+](=O)[O-])c1)N1CCCCC1 (stereo unspecified)	-	-	-	-	-
Cc1ccccc1NP(=O)(Oc1ccccc1F)Oc1ccccc1F	-	38.9	-	-	-
O=C1NCCN2CCCC12 (stereo unspecified)	30.4	-	-	-	-
COc1ccc(-n2c(/C=C/c3ccc(O)c(O)c3)nc3ccccc3c2=O)cc1	-	34.4	-	-	-
COc1ccc(CC(C)NC2CCCCCC2)cc1 (stereo unspecified)	-	-	-	-	-
CC1Oc2cc3c(-c4c(O)cc(O)c5c(O)c6c(cc45)OC(C)C(C)C6=O)c(O)cc(O)c3c(O)c2C(=O)C1C (stereo unspecified)	-	27.8	40.6	-	85.4	Fam108b confirm=37.2;Fam108b ABPP HTS=-
CC[C@@H](CO)NC(=O)[C@@H]1C=C2c3cccc4c3c(cn4C)C[C@H]2N(C)C1	-	-	-	-	53.7!
CN1/C(=C\C=Nc2ccccc2)C(C)(C)c2ccccc21	-	-	-	-	-
CN1/C(=C\C=C\C2=[N+](C)c3ccc4ccccc4c3C2(C)C)C(C)(C)c2ccccc21	-	178.6	-	-	-
CCOC(=O)C1=C(N)OC2=C(C(=O)CCC2)C12C(=O)N(C)c1ccccc12 (stereo unspecified)	-	-	-	-	-
Cn1c(O)c(Cc2cccc(Cl)c2Cl)c(=O)n(C)c1=O	-	-	-	-	-
O=P(Oc1ccccc1)(Oc1ccccc1)C(O)c1ccc(Cl)cc1 (stereo unspecified)	-	47.4	-	-	-
CNC(C)(C)Cc1ccccc1	-	-	-	-	-
C/C(=N\NC(=O)c1ccccc1O)c1c(O)n(C2CCCCC2)c(=O)[nH]c1=O	-	-	19.4	-	-	Fam108b confirm=21.0
Cc1cccc(OP(N)(=O)Oc2cccc(C)c2)c1	-	-	-	-	-
C/C(=N\NC(=O)c1ccccc1O)c1c(O)n(Cc2ccccc2)c(=O)[nH]c1=O	-	-	21.1	-	-	Fam108b confirm=81.6;Fam108b ABPP HTS=-
SMILES	LYPLA2 counter	PME-1 inh	Fam108B counter	LYPLA1 counter	PREPL inh	others
O=C1NC(=S)N(c2ccc(F)cc2)C(=O)/C1=C/c1ccco1	-	-	51.7	-	-
CC(C)C(=O)NC(Oc1ccccc1Cl)C(Cl)(Cl)Cl (stereo unspecified)	-	-	-	-	-
O=C(CN1CC=C(c2ccccc2)CC1)NC(=O)NCc1ccco1	-	-	-	-	-
CCN(CC)S(=O)(=O)c1ccc(C)c(NCC(=O)Nc2ccc(C#N)c(Cl)c2)c1	-	-	-	-	-
Cc1ccc(CN2C(=O)CN=C(c3ccccc3)c3ccccc32)cc1	-	-	-	-	-
CC1=Nc2ccccc2/C1=C/c1c(O)[nH]c(=O)[nH]c1=O	-	-	-	-	-
CN1CC(C(=O)c2cccc(C(F)(F)F)c2)C(c2ccc(Cl)cc2)C1 (stereo unspecified)	-	-	20.3	-	-	Fam108b confirm=-
Cc1cc(Br)c(NC(=O)CN2CC=C(c3ccccc3)CC2)c(Br)c1	-	30.5	-	-	-
Cc1oc(-c2ccccc2)nc1CN1C(=O)CN=C(c2ccccc2)c2ccccc21	-	32.2	-	-	-
COc1ccc(C(O)P(=O)(Oc2ccccc2)Oc2ccccc2)cc1 (stereo unspecified)	-	38.0	-	-	-
CC1=CC(=O)OC2CC3OC4C[C@@H](C)C5OC6CC7O[C@]8(C)C/C=C\C9OC%10CC%11OC(CC(C)C%12OCCO%12)CC(O)[C@]%11(C)OC%10CC9OC8C[C@]7(C)O[C@]6(C)CCC5OC4C[C@]3(C)OC12 (stereo partly specified)	.	.	.	.	-
Cc1cccc(NP(=O)(Oc2ccccc2)Oc2ccccc2)c1C	-	-	-	-	-
O=P(Nc1ccccc1)(Oc1ccccc1)Oc1ccccc1	-	-	-	-	-
CC(=O)c1ccc2c(c1)C1C(Cl)C(Sc3ccccc3[N+](=O)[O-])CC1C(c1ccccc1[N+](=O)[O-])N2 (stereo unspecified)	-	85.8	-	-	-
CN(C)C1=NP(N(C)C)(N(C)C)=NC(c2ccccc2)=N1	-	-	-	-	-
O=C1NC(=O)C(Sc2ccccc2[N+](=O)[O-])C(=O)N1	-	-	-	-	-
CCN(CC)S(=O)(=O)c1cc(NC(=O)C(C)N2CC=C(c3ccccc3)CC2)ccc1C (stereo unspecified)	-	47.2	-	-	-
COc1ccc(-n2c(O)c(C=NCCN(C)C)c(=O)[nH]c2=O)cc1	-	-	-	-	-
O=P(CCl)(Nc1ccccc1)C(Cl)(Cl)Cl (stereo unspecified)	-	29.9	-	-	-
CC(C)OCCCNC(=O)c1c(N)n(Cc2cccs2)c2nc3ccccc3nc12	-	-	18.8	-	-	Fam108b confirm=-
COc1ccc(OC)c(N2C(=O)/C(=C/c3ccco3)C(=O)NC2=S)c1	30.4	38.6	81.5	-	-	Fam108b confirm=-;LYPLA2 conf=-
